Screening data (PubChem BioAssay)
Compounds with a hit are over-represented: about 6% of the library has one in this group of screens.
DRD3 agonist: activates the human D3 dopamine receptor. P35462. D3R DiscoveRx beta-arrestin cells, luminescence, 90 min. max activation, %. 410,000 compounds, 0.58% hits. AID 652048; in the data active = max activation above about 30%
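Agonist mode: compounds and dopamine controls were applied to plated cells for 90 min at 37 degrees C after an overnight attachment at 1500 cells/well. Luminescent read-out followed 30 - 60 minutes at room temperature with DiscoveRx detection reagent.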
D1 antagonist: human D1 dopamine receptor antagonism; HEK293 TREx D1 cells, calcium flux, dopamine EC80; active compounds read low; P21728; activity change, negative = inhibition, % at 10 µM; AID 504652; 360,000 compounds, 3.2% hits; in the data active = activity change below about -30%
Target sequence (P21728 whole entry, looked up): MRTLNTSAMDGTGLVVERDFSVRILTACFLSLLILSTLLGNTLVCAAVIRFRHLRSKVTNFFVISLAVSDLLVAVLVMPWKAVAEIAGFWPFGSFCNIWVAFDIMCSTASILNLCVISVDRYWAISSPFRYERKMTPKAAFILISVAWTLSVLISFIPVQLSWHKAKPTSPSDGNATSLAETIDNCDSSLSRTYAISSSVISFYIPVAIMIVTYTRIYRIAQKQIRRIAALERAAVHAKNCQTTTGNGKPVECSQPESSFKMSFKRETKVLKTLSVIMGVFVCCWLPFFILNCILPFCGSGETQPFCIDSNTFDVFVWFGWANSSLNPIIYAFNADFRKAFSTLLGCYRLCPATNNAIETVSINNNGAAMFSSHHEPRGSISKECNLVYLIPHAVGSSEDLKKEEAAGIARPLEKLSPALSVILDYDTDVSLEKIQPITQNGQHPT
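Kinetic fluorescence of a calcium dye serves as the read-out. D1-expressing Hek293 Trex cells, induced overnight at 30 C, are exposed to compound for 180 s before an EC80 dopamine addition, then read 180 s further.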
D1 PAM: human D1 dopamine receptor positive modulation; 360,000 compounds, 0.036% hits; potentiation, % at 10 µM; HEK293 TREx D1 cells, calcium flux, dopamine EC20 potentiation; P21728; AID 504651; in the data active = potentiation above about 30%
D3 antag: antagonists of human D3 dopamine receptor; D3R cells, DiscoveRx beta-arrestin luminescence, antagonist mode; active compounds read low; max response, negative = inhibition, %; 360,000 compounds, 2.5% hits; AID 652054; in the data active = max response below about -50%; inconclusive = no clear call, values can overlap the other calls
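Cells plated overnight at 1500 cells/well, then exposed to library compounds with dopamine controls for 90 minutes at 37 degrees C. DiscoveRx reagent added for 30–60 minutes at room temperature; luminescence read, quantitative HTS format.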
D1 agonist: activates the human D1 dopamine receptor; P21728; HEK293 T-REx D1 cells, calcium flux, agonist mode; activation, % at 2 µM; 360,000 compounds, 1% hits; AID 504660; in the data active = activation above about 30%
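Agonism was scored from calcium flux recorded over 180 s (1 read/s) after pintool compound addition, following a 10-cycle baseline. Cells were inducible force-coupled HEK293 TREx D1, plated overnight at 30 C and loaded with no-wash calcium dye.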
Hits are given with their value; - = inactive; ? = inconclusive; . = no result given.

SMILES	DRD3 agonist	D1 antagonist	D1 PAM	D3 antag	D1 agonist
Cn1cccc1C(=O)Nc1nc(-c2ccccn2)cs1	-	-	-	-56	-
COc1ccc2c(c1)c(CC(=O)Nc1nnc(C3CC3)s1)c(C)n2C(=O)c1ccc(Cl)cc1	54	-	-	-	-
O=C(NCc1cccnc1)/C(=C\c1ccc(-c2ccc(Br)cc2)o1)S(=O)(=O)c1ccccc1	-	-	-	-89	-
COc1ccc(NC(=O)C2=C(C)Nc3nc(SCc4ccc(C)cc4C)nn3C2c2cccc(OC)c2OC)cc1 (centres undefined)	-	-	-	.	-
CCc1ccc(NC(=O)c2ccc(-n3cncn3)c([N+](=O)[O-])c2)cc1	-	-	-	-	-
Cc1c(Br)cccc1NC(=O)C1(C)CCN1Cc1ccc(OC(C)C)cc1 (centres undefined)	-	.	.	-	.
CCc1ccc(-n2nc(CO)c(C(=O)NCCOC)n2)cc1	-	-	-	.	-
COc1ccc(-c2cn3nc(N4CCCC(C(=O)NCc5ccccc5C)C4)sc3n2)cc1 (centres undefined)	-	-	-	.	-
COc1ccc(C2CC(=O)N(Cc3cccc(C)c3)c3c2c(C)nn3-c2nc(C)cc(C)n2)c(OC)c1 (centres undefined)	-	-	-	.	-
O=C(NCc1ccccc1)C(c1ccccc1)N(Cc1ccc2c(c1)OCO2)C(=O)Cc1cccs1 (centres undefined)	-	-	-	-	34
CCc1cccc(C)c1NC(=O)CCS(=O)(=O)c1ccc2c(c1)oc(=O)n2C	-	-	-	.	-
CCN(CC)c1c([N+](=O)[O-])c(=O)n(C)c2ccccc12	-	-	-	-	-
CC1CCC/C(=N/Nc2ccc([N+](=O)[O-])cc2[N+](=O)[O-])C1 (centres undefined)	-	-32.1	-	-	-
N#Cc1c(N)nc(N2CCCC2)c(C#N)c1-c1ccc(Cl)cc1	-	-56.6	-	-	-
COc1ccccc1C(C)NCC(=O)NCc1ccc(C)cc1 (centres undefined)	-	-	-	-58	-
Cc1cc(C)c(C(N)=O)c(SCC(=O)c2ccc(Cl)cc2)n1	-	.	.	-59.8	.
O=C(COC(=O)c1cccc([N+](=O)[O-])c1)NCc1cccs1	-	-	-	-	-
O=C(NCCOc1ccccc1)c1cccc(S(=O)(=O)NCc2ccccc2)c1	-	-38.5	-	-	-
N#Cc1nc(COc2ccc(F)cc2)oc1N1CCC(Cc2ccccc2)CC1	-	-	-	-	48
CCCCn1c(O)c(N=Nc2ccccc2O)c2ccccc21	-	-	-	?	30
CC(C)CCN1CCC(CN2C(=S)NC[C@@H]2Cc2ccccc2)CC1	-	.	.	-	.
COc1ccc(CNC(=O)Cc2coc3ccc(C)cc23)cc1	-	-35	-	.	-
O=C(O)/C=C/c1cccc(OCc2ccccc2)c1	-	-	-	?	-
CCOC(=O)c1cccc(NC(=O)CCn2nc(C)c(S(=O)(=O)N3CCCCC3)c2C)c1	-	-	-	-	-
CC(C)Oc1cccc(C(=O)Nc2ccc(-c3nc4cc(Cl)cc(Cl)c4o3)cc2)c1	-	-	-	.	-
SMILES	DRD3 agonist	D1 antagonist	D1 PAM	D3 antag	D1 agonist
O[C@@H](c1cc(C(F)(F)F)nc2c(C(F)(F)F)cccc12)[C@H]1CCCCN1	-	-	-	-	44
O=C(COC(=O)c1cccc(S(=O)(=O)N2CCCC2)c1)Nc1ccccc1C(F)(F)F	-	-33	-	-	-
O=S(=O)(c1ccc(Cl)cc1)N1CCN(C2CCN(Cc3ccccc3)CC2)CC1	-	-	-	-63	-
CCOC(=O)c1cc2c(ccn2C)n1CC(=O)N1CCN(c2ccc(F)cc2)CC1	-	-	-	-	-
O=C(COc1cccc2ccccc12)NNC(=O)CSCCO	-	-	-	-50	-
NS(=O)(=O)c1ccc(Nc2nc(-c3ccc4ccccc4c3)cs2)cc1	-	-	-	-	-
CC(=O)N1c2ccc(S(=O)(=O)NCC3CCC(C(=O)Nc4cccc(C)c4C)CC3)cc2CC1C (centres undefined)	-	-	-	.	-
CC(/C=C\c1ccccc1)=C/C(=O)O	-	-	-	-	-
CCOC(=O)C1CCCN(C(=O)c2ccc3c(c2)NC(=O)C(N2CCOCC2)S3)C1 (centres undefined)	-	-30.7	-	-	-
O=C(C1=NN(c2ccccc2)C2C(=O)N(c3ccccc3Cl)C(=O)C12)c1ccccc1 (centres undefined)	-	-	-	-	192.9
CCC(Sc1nc2c(sc3ccccc32)c(=O)n1CCc1ccc(OC)c(OC)c1)C(=O)N(CC)CC (centres undefined)	-	-	-	.	-
CC(C)(C)c1ccc(OCCN2CCCC2)cc1	-	-	-	-94	-
CN(Cc1ccccc1)S(=O)(=O)c1ccc(NS(=O)(=O)Cc2ccccc2)cc1	-	-34	-	-	-
CCc1ccc(NC(=O)C(C)OC(=O)c2ccc(NS(=O)(=O)c3ccc(C)c([N+](=O)[O-])c3)cc2)cc1 (centres undefined)	-	-	-	-53	-
COc1ccc(CCNC(=O)CSCc2nc(-c3ccc(OC)c(OC)c3)oc2C)cc1OC	-	-	-	.	-
O=[S+]([O-])(c1ccc2c(c1)OCCO2)N1CCN([S+](=O)([O-])c2ccccc2Br)CC1	.	-	-	.	-
CCC(C)(C)C1CCc2[nH]nc(C(=O)NCc3ccc(Cl)cc3)c2C1 (centres undefined)	-	-	-	-75.0	-
Cc1ccc2c(c1)N(C(=O)CCC(=O)N1CCOCC1)CCO2	-	-31.2	-	-	-
COc1ccc(N(CC(=O)NCc2ccco2)S(C)(=O)=O)cc1Cl	-	-68	-	-	-
COc1ccccc1NC(=O)c1ccc2oc(=O)c(S(=O)(=O)c3ccccc3)cc2c1	-	-56	-	.	-
COc1ccc2nc(SCC(=O)c3c(C)[nH]c4ccccc34)nc(C)c2c1	-	-	-	.	-
CC1CCN(S(=O)(=O)c2ccc3c(c2)N(CC(=O)N(C)Cc2ccccc2)C(=O)CO3)CC1	-	-	-	.	-
O=C(Nc1ccncc1)Nc1ccc(Br)cc1Cl	-	-33.8	-	-	-
CCCN(CCC)c1cc(C)nc2nc(-c3ccc(Cl)cc3)nn12	-	-	-	.	-
Clc1cccc(N2CCN(c3nc4ccccc4c4nc(-c5cccnc5)nn34)CC2)c1	-	-	-	.	-
SMILES	DRD3 agonist	D1 antagonist	D1 PAM	D3 antag	D1 agonist
CC[C@H](NC(C)C)[C@H](O)c1ccc(O)c2[nH]c(=O)ccc12	44.6	.	.	.	.
CC(C)(C)OC(=O)N1CCCN(C(c2cc3ccccc3o2)c2nnnn2C(C)(C)C)CC1 (centres undefined)	-	.	.	-	.
Cc1cc(C)cc(C(=O)Nc2ccc(-c3nc4ncccc4o3)cc2)c1	-	-	-	.	-
COc1cc(Cl)cc2c1Sc1ccccc1/C2=C/CCN(C)C	-	-62.4	-	-76.8	-
C=C(C)CN1C(=O)c2ccccc2C1=O	-	.	-	-	-
CC1Sc2ccccc2N(Cc2ccccc2)C1=O (centres undefined)	-	.	.	-	.
CCOC(=O)c1ccc(NC(=O)COCc2cc(-c3ccc4c(c3)OCO4)on2)cc1	-	-	-	.	-
CCc1ccc(NC(=O)Cn2nnc(-c3ccccc3N)n2)cc1	80	-	-	.	-
Cc1cc(C)n2cc(CSc3nc4cc(Cl)ccc4o3)nc2n1	-	-	-	-51	-
CN(C)c1ccc(-c2csc(C(O)(c3ccccc3)C(F)(F)F)n2)cc1 (centres undefined)	-	.	.	-94.2	.
